{"source": "the supplement of paper PMC10121225", "note": "Where a name gives a salt, the structure may show the parent alone.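 Also: immunostained co-cultures imaged by high-content microscopy, Z-score per plate against mean and SD of 0.1% DMSO wells, compounds added on differentiation day 18, analysed day 21.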"}
{"system": "hN + hpA co-culture (H1 iNGN2 human neurons + human primary astrocytes)", "assay": "presynaptic density (SYNAPSIN1 puncta per MAP2 neurite area), Z-score vs DMSO controls; higher = more presynaptic puncta (synapse-promoting)", "settings": "3 µM; 72 h"}
{"smiles": "NC(=O)N1c2ccccc2CC(=O)c2ccccc21", "presynaptic density (Z-score)": 0.372}
{"smiles": "COc1ccccc1S(=O)(=O)Nc1ccc2c(c1)CN(C)C(=O)N2", "presynaptic density (Z-score)": 0.796}
{"smiles": "COc1cc2c(N3CCN(C(=O)Nc4ccc(OC(C)C)cc4)CC3)ncnc2cc1OCCCN1CCCCC1", "presynaptic density (Z-score)": -0.158}
{"smiles": "Nc1cccc(-c2cc3c(Oc4cccc(O)c4)ncnc3[nH]2)c1", "presynaptic density (Z-score)": 0.148}
{"smiles": "CC1(C)CCC(CN2CCN(c3ccc(C(=O)NS(=O)(=O)c4ccc(NCC5CCOCC5)c([N+](=O)[O-])c4)c(Oc4cnc5[nH]ccc5c4)c3)CC2)=C(c2ccc(Cl)cc2)C1", "presynaptic density (Z-score)": -1.11}
{"smiles": "NC(=O)c1ncn([C@@H]2O[C@H](CO)[C@@H](O)[C@H]2O)c1N", "presynaptic density (Z-score)": 0.26}
{"smiles": "Cc1noc(-c2ccc(CSCCC(=O)O)cc2)c1NC(=O)OC(C)c1ccccc1Cl", "note": "(centres undefined)", "presynaptic density (Z-score)": 0.975}
{"smiles": "CS(=O)(=O)c1cccc(CNc2nc(Nc3ccc4c(c3)CCC(=O)N4)ncc2C(F)(F)F)c1", "presynaptic density (Z-score)": 1.04}
{"smiles": "O=C(O)/C=C/c1ccc(Cn2ccnc2)cc1", "note": "[Ozagrel HCl]", "presynaptic density (Z-score)": -0.679}
{"smiles": "OC(CNCC(O)C1CCc2cc(F)ccc2O1)C1CCc2cc(F)ccc2O1", "note": "(centres undefined) [Nebivolol]", "presynaptic density (Z-score)": -0.196}
{"smiles": "Cc1nc2c(-c3cnc(N)nc3)nc(N3CCOCC3)nc2n1C(C)C", "presynaptic density (Z-score)": 1.07}
{"smiles": "COc1ccc2[nH]c([S@@+]([O-])Cc3ncc(C)c(OC)c3C)nc2c1", "note": "[Esomeprazole Sodium]", "presynaptic density (Z-score)": 0.0968}
{"smiles": "COc1cc2c(cc1-c1c(C)noc1C)ncc1[nH]c(=O)n([C@H](C)c3ccccn3)c12", "note": "[I-BET 151 hydrochloride]", "presynaptic density (Z-score)": 3.55}
{"smiles": "Cc1cc(-c2ccc(CC(=O)Nc3ccc(-c4cccnc4)cc3)cc2)ccn1", "presynaptic density (Z-score)": 0.0884}
{"smiles": "C/C(=C\\C(=O)Nc1ccccc1C(=O)O)c1ccc2ccccc2c1", "presynaptic density (Z-score)": -1.34}
{"smiles": "Nc1nc(N)c2nc(-c3ccccc3)c(N)nc2n1", "note": "[Triamterene]", "presynaptic density (Z-score)": -0.407}
{"smiles": "Cc1cc(C(N)=O)ccc1-n1c(CCC(=O)O)ccc1-c1ccc(-n2ccnc2)cc1", "presynaptic density (Z-score)": -0.771}
{"smiles": "CC(C)NCCCn1c(Sc2cc3c(cc2I)OCO3)nc2c(N)ncnc21", "presynaptic density (Z-score)": -0.039}
{"smiles": "Cc1nc(C(=O)NCC(=O)O)c(O)c2ccc(Oc3ccccc3)cc12", "presynaptic density (Z-score)": 0.792}
{"smiles": "C[C@H](N[C@@H](CCc1ccccc1)C(=O)O)C(=O)N1CCC[C@H]1C(=O)O", "presynaptic density (Z-score)": -0.963}
{"smiles": "COc1ccc(C(=O)Nc2sc3c(c2C(N)=O)CCCC3)cc1OC", "presynaptic density (Z-score)": 0.457}
{"smiles": "COc1ccc2cccc(CCNC(C)=O)c2c1", "note": "[Agomelatine]", "presynaptic density (Z-score)": -0.284}
{"smiles": "COc1ccc(COc2ccc(Cc3cnc(N)nc3N)cc2OC)cc1", "presynaptic density (Z-score)": -0.788}
{"smiles": "COc1ccc(CC(C)NCC(O)c2ccc(O)c(NC=O)c2)cc1", "note": "(centres undefined)", "presynaptic density (Z-score)": 0.254}
{"smiles": "O=C1NC(=O)/C(=C/c2ccc(-c3ccc(F)cc3O)o2)S1", "presynaptic density (Z-score)": 0.652}
{"smiles": "CN1CCC(CNc2ccc3ncc(-c4cccc(OC(F)(F)F)c4)n3n2)CC1", "presynaptic density (Z-score)": -2.44}
{"smiles": "Cc1c(-c2ccc(O)cc2)n(Cc2ccc(OCCN3CCCCCC3)cc2)c2ccc(O)cc12", "note": "[Bazedoxifene HCl]", "presynaptic density (Z-score)": -0.982}
{"smiles": "CS(=O)(=O)c1ccc(-c2cnc(N)c(C(=O)Nc3ccccc3)n2)cc1", "presynaptic density (Z-score)": -0.463}
{"smiles": "CCc1cc(Nc2nccc(-c3c(-c4ccc(OC)c(C(=O)Nc5c(F)cccc5F)c4)nc4ccccn34)n2)c(OC)cc1N1CCC(N2CCN(S(C)(=O)=O)CC2)CC1", "presynaptic density (Z-score)": 0.31}
{"smiles": "C#Cc1cccc(Nc2ncnc3cc(OCCOC)c(OCCO)cc23)c1", "presynaptic density (Z-score)": -0.577}
{"smiles": "Cc1c(NC(=O)c2ccc(C(C)(C)C)cc2)cccc1-c1cn(C)c(=O)c(Nc2ccc(C(=O)N3CCOCC3)cc2)n1", "presynaptic density (Z-score)": 0.702}
{"smiles": "CCc1nc(N)nc(N)c1-c1ccc(Cl)cc1", "presynaptic density (Z-score)": -0.391}
{"smiles": "CC(C)(C)Cn1c(N)nc2ccc(-c3[nH]c(C(C)(C)C)nc3-c3ccc(F)cc3)nc21", "presynaptic density (Z-score)": 0.191}
{"smiles": "NC(=O)c1cccc(-c2cccc(OC(=O)NC3CCCCC3)c2)c1", "presynaptic density (Z-score)": -1.17}
{"smiles": "COC1CC2CCC(C)C(O)(O2)C(=O)C(=O)N2CCCCC2C(=O)OC(C(C)CC2CCC(OC(=O)C(C)(CO)CO)C(OC)C2)CC(=O)C(C)C=C(C)C(O)C(OC)C(=O)C(C)CC(C)C=CC=CC=C1C", "note": "(centres undefined) [Temsirolimus (CCI-779]", "presynaptic density (Z-score)": 0.145}
{"smiles": "COc1cc2c(cc1OC)[C@@H]1Cc3ccc(OC)c(OC)c3CN1CC2", "note": "[Rotundine]", "presynaptic density (Z-score)": -0.985}
{"smiles": "C=C1C(=O)OC2C=C(C)CCC=C(C)CCC12", "note": "(centres undefined)", "presynaptic density (Z-score)": 0.309}
{"smiles": "C=C1C(=O)O[C@H]2[C@H]1CC/C(C)=C/CC[C@@]1(C)O[C@@H]21", "note": "[(-)-Parthenolide]", "presynaptic density (Z-score)": -0.888}
{"smiles": "O=C(Nc1ccncc1)c1cc([N+](=O)[O-])ccc1Cl", "note": "[2-Chloro-5-nitro-N-4-pyridinylbenzamide]", "presynaptic density (Z-score)": 0.702}
